Measured values published in the supplement of paper PMC6555819.

These sequences were tested on RXRa homodimer (NR concentration 180 nM) (assay: PBM binding z-score (relative to random genomic background probes); higher = stronger binding; sequences stand for … in GC…GCGATTGACAGCGTAGAATGAAGG).
Procedure, shortened: (§1)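 Random background probes are the reference for binding z-scores. These scores derive from regression-normalized fluorescence on custom Agilent 4×180K protein-binding microarrays incubated 1 h with ligand-free nuclear receptor dimers. Binding was detected with antibodies against each partner (one per run).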

In order of falling PBM binding z-score:
1. CGTCCTAGGTCAAAGGTCAGTGAAGAGATGACGG  9.16
2. CGTCCAAGGTCATAGGAGGTCAGCGAAGACAGAT  7.72
3. CAAACTAGGTCACCTGAAGGTCAAAGTCCGCATG  6.63
4. CAAACTAGGTCACGAAAGTTCAAAGTCGAATGAC  5.99
5. AGTCAAAGTTCATCTAAGTAACGTAAGATATGCT  5.21
6. GCTAGTTGGTCAGTAAAAGGTCACACCCCGGTCG  4.86
7. CCTACTGGGCCAAAAAGGTCATTGAGGCCGATAA  4.63
8. ATCGAAAGGTCGGCGAGGTGAGTATACACCGTTT  3.86
9. CGAACTAGGTCATGGACAGGACAGTGAATAGTAA  3.41
10. TGAATGAGGTTAAAGATCGGGGAACGTGGCGTCG  3.31
11. TAGCTTAGGTCATGCGGGCCAGTATAGTGTCGGC  2.97
12. TCTAGCAGGCCAGAGGGTCATTCAAGAGGTACGG  2.87
13. TGGCCTAGGTCATTGGGCCAGTATAGTACGCATC  2.68
14. TCAAGCAGGCCAGAGGGTCACTCAAGAGGTACGG  2.67
15. AGAATGAGGTTACCAAAGATCAGCGAAACGCTTG  2.44
16. TCTAGCAGGCCCGAGGGTCACTCAAGAGGTACGG  2.42
17. ATACCAAGGTGATCTTGAGGTCGTTGATACTAAC  2.04
18. TCTTGTAGACCAATAGAGGTTAAGAAAGTGCGCT  1.37
19. CCTACCGGGCCATCAGGTCATTGATATCAACGTT  1.28
20. CGAACGAGGGCATGGGTTGATAGCAAATGCCGAT  1.26
21. TCCAGTAGGTTAGGGGCATTCAGAATGGCGTCGA  1.06
22. CCGACTGGGGCAGGGTTACCATAACGCACAGCCA  1.06
23. TCATATAGGTAAACGCTAGGTGAAAGTCCGATCT  0.944
24. GCTAGGAGGCCATTTGGGTCACTCAATGACGGGC  0.924
25. CGTCAAAGTTGAAGGTAACGTAACAGAAAGCAGC  0.848
26. ACTAGCAGGCCAAGTTTGGGTCACTTAAACAAAG  0.809
27. TCATATAGGTAAATGCTAGGTAAAAGTCCGATCT  0.806
28. ACTATTAGTTGAGAAGAGGGCAACCGATAGGTTG  0.599
29. ACTATTAGCTGAGACGAGGGCAACCGATAGGTTG  0.587
30. TCTATTAGTCGAAGGGCAACCGACGAGTCCGTTT  0.534
31. GCATATAGGTAATGCAAGGTGAAAGTCCGATTGT  0.519
32. CCTATTAGTTAACCATAAGGGCAACCGAAGCTCG  0.518
33. TCTATTAGTTGATTAGGGCAGCCGAAACAGCGGA  0.439
34. TAGCCTAGGTCGTGCGGGCCAGTATAGTGTCGGC  0.344
35. TCTTGTAGATAAGCAGGTTAAGAAAGCTGGCCAA  0.245
36. TCTTGTAGATCAAGCAGGTTAATAAAGCCTGAGT  0.2
37. TCGAGTAGGCTAGGGGCATTCAGAATGGCGTCGA  0.0581
38. ACTATTAGTTGAGACGTGGGCAACCGATAGGTTG  -0.275
39. CGAACTAGGACATTGACAGGACAGTGAATAGTAA  -0.322

Each sequence was assayed on THRa:RXRa (NR concentration 90 nM, RXRa partner concentration 90 nM) in the same assay as above.
Procedure, shortened: as §1

In order of rising PBM binding z-score:
1. ACTATTAGTTGAGACGTGGGCAACCGATAGGTTG  -0.642
2. TCTTGTAGATCAAGCAGGTTAATAAAGCCTGAGT  0.0183
3. TCTTGTAGATAAGCAGGTTAAGAAAGCTGGCCAA  0.129
4. TCGAGTAGGCTAGGGGCATTCAGAATGGCGTCGA  0.177
5. TCTATTAGTCGAAGGGCAACCGACGAGTCCGTTT  0.187
6. TCTATTAGTTGATTAGGGCAGCCGAAACAGCGGA  0.393
7. CGTCAAAGTTGAAGGTAACGTAACAGAAAGCAGC  0.402
8. CCGACTGGGGCAGGGTTACCATAACGCACAGCCA  0.632
9. TAGCCTAGGTCGTGCGGGCCAGTATAGTGTCGGC  0.675
10. CGAACTAGGACATTGACAGGACAGTGAATAGTAA  0.858
11. TCATATAGGTAAATGCTAGGTAAAAGTCCGATCT  0.9
12. TCCAGTAGGTTAGGGGCATTCAGAATGGCGTCGA  0.915
13. ACTATTAGCTGAGACGAGGGCAACCGATAGGTTG  0.992
14. ACTATTAGTTGAGAAGAGGGCAACCGATAGGTTG  1.37
15. CGAACGAGGGCATGGGTTGATAGCAAATGCCGAT  1.52
16. TCATATAGGTAAACGCTAGGTGAAAGTCCGATCT  1.52
17. TCTTGTAGACCAATAGAGGTTAAGAAAGTGCGCT  1.66
18. TCTAGCAGGCCCGAGGGTCACTCAAGAGGTACGG  1.67
19. TCAAGCAGGCCAGAGGGTCACTCAAGAGGTACGG  1.68
20. TCTAGCAGGCCAGAGGGTCATTCAAGAGGTACGG  1.83
21. CCTATTAGTTAACCATAAGGGCAACCGAAGCTCG  1.9
22. GCTAGGAGGCCATTTGGGTCACTCAATGACGGGC  2.33
23. TGAATGAGGTTAAAGATCGGGGAACGTGGCGTCG  2.55
24. AGTCAAAGTTCATCTAAGTAACGTAAGATATGCT  2.57
25. ACTAGCAGGCCAAGTTTGGGTCACTTAAACAAAG  2.58
26. TGGCCTAGGTCATTGGGCCAGTATAGTACGCATC  2.71
27. AGAATGAGGTTACCAAAGATCAGCGAAACGCTTG  2.73
28. CGAACTAGGTCATGGACAGGACAGTGAATAGTAA  3.13
29. CCTACCGGGCCATCAGGTCATTGATATCAACGTT  3.19
30. ATCGAAAGGTCGGCGAGGTGAGTATACACCGTTT  3.29
31. CCTACTGGGCCAAAAAGGTCATTGAGGCCGATAA  3.4
32. GCTAGTTGGTCAGTAAAAGGTCACACCCCGGTCG  3.57
33. TAGCTTAGGTCATGCGGGCCAGTATAGTGTCGGC  3.6
34. ATACCAAGGTGATCTTGAGGTCGTTGATACTAAC  3.66
35. GCATATAGGTAATGCAAGGTGAAAGTCCGATTGT  4.1
36. CAAACTAGGTCACCTGAAGGTCAAAGTCCGCATG  4.16
37. CAAACTAGGTCACGAAAGTTCAAAGTCGAATGAC  4.31
38. CGTCCTAGGTCAAAGGTCAGTGAAGAGATGACGG  4.54
39. CGTCCAAGGTCATAGGAGGTCAGCGAAGACAGAT  5.52
